The values that follow come from PubChem BioAssay (NCI).

This is part of a sample that, as a whole, favours compounds with a hit. Of some 83,000 tested, about 20% had one in any assay.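 The endpoint reported here, percent growth, reads 100 for growth as untreated, 0 for no net growth and -100 for all cells dead.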 A number with no mark means an inactive call. Calls of active or inactive are those of the source. The calls were made as follows: active = growth percent below 10; inactive = the rest.

This assay deals with MDA-MB-468 breast. Briefly: NCI-60 one-dose screen, 48 h (100 = growth as untreated, 0 = no growth, -100 = all killed). Particulars: 10 µM unless noted.
Regarding `CCCCN(CC)CCCCCCCCCCN1CCCc2cc(OC)ccc21`, the growth is 40.8%.
In the case of `Nc1ccn(C2CC(O)C(CO)O2)c(=O)n1` (stereo not given), the growth was 103%.
With `O=c1c2cc(Cl)ccc2oc2ccc(OCCCCCN3CCCCC3)cc12` the figure was 59.9%; with `Cn1cc(C2=C(c3cccc4ccccc34)C(=O)NC2=O)c2cc(Br)ccc21`, 87.2%; with `COc1ccc(Nc2cc(Cl)ccc2C(=O)O)cn1`, 95.8%.
As for `CC(=O)CC(=O)SC1=NCCS1`, the growth was 124%.
With `COc1ccc(-c2c(N)n[nH]c2-c2cc3c(c(OC)c2OC)OCO3)cc1` the figure was 104%; with `C=C1C(=O)O[C@H]2[C@H]1CC/C(Cn1cc(CCC)nn1)=C\CC[C@@]1(C)O[C@@H]21`, -31.7% (active); with `COc1cc(/C=C/C(=O)c2cc(OC)c(OC)c(OC)c2)ccc1Oc1nc(NCCO)nc(N2CCOCC2)n1`, -20.8% (active).
Turning to `c1ccc(-c2nc(Nc3nccnn3)c3ccccc3n2)cc1`, the growth is 83.5%.
On to `CC(C)COC(=O)COC(=O)OCCOCCOC(=O)OCC(=O)OCC(C)C`, for which the growth is 105%.
Take `Cc1c(CN)cc(-c2ccc(Cl)cc2)n1-c1ccccc1`: the growth is 18.7%.
For `CC(C)(C)C(=O)OCOP(=O)(OCOC(=O)C(C)(C)C)C1CC(O)N(O)C1=O` (stereo not given), the growth is 61%.
As for `O=C(N/N=C/c1c(Cl)cccc1Cl)c1ccc(C(F)(F)F)nc1Nc1cccc(C(F)(F)F)c1`, the growth is 11.9%.
In the case of `O=C(Nc1nc2ccc([N+](=O)[O-])cc2s1)Nc1ccccc1Cl`, the growth is 58.5%.
As for `CCCCCn1c(=N)n(CC(O)COc2cccc(C)c2)c2ccccc21` (stereo not given), the growth was -3.97% (active).
In the case of `CCN1C(=O)N(CC)C2C1NN=c1s/c(=C\c3ccccc3Br)c(=O)n12` (stereo not given), the growth was 27.5%.
For the molecule `O=C(O)CSc1ccc(NCc2oc(CO)cc(=O)c2O)cc1`, the growth was 108%.
With `Cc1ccc2c(-n3nc(C#N)c(C#N)c3N)cc(=O)[nH]c2c1` the figure was 92.6%.
With `Nc1c(C(=O)NC2CCCCC2)sc2nc3c(cc12)C(=O)CCC3` the figure was 86.1%; with `Clc1ccc(-c2cnc3nonc3n2)s1`, 49.6%.
Consider `COC1=CC=CC2(OC)C3(O)CCCc4cccc(c43)N3C(=O)COC132` (stereo not given), for which the growth is 115%.
For the molecule `CCCCCCCCCCCCCCCC[N+]1(CC)CCCC1`, the growth was -35.7% (active).
The result for `COc1ccc2nccc(/C=C/c3ccnc4ccc(OC)cc34)c2c1` reads 110%; that for `CCC(C)NCC(=O)O` (stereo not given), 100%; that for `O=C(COc1ccc(/C=C2\C(=O)Nc3ccc(F)cc32)cc1)Nc1ccccc1`, 98.5%.
Take `O=C1NCC2CCCC1C2` (stereo not given): the growth is 105%.
For `COc1ccc2c(c1)C(C)Cc1c(ncnc1-n1cnc3cc(C)ccc31)N2C` (stereo not given), the growth was 7.23% (active).
As for `CC[n+]1c(/C=C/C=C2\N(C)c3ccccc3C2(C)C)sc2ccccc21`, the growth was -12.3% (active).
With `Cc1ccc(/C=C/C(=O)Nc2ncc(Cc3ccc(F)cc3)s2)o1`, the growth is 34%.
With `NC(=O)c1ccccc1OCC(O)CO` (stereo not given), the growth is 95.6%.
`C=CC[N+]1(CC)CCN=C1CCCCCCCCCCCCCCCCC` (stereo not given): the growth was -82.6% (active).
For `CCOC(=O)C1=C(C)N=c2s/c(=C\c3ccccc3O)c(=O)n2C1c1ccc(OC)c2ccccc12` (stereo not given), the growth was -77.6% (active).
On to `CC(C)(C)c1ccc(S(=O)(=O)Oc2ccc3c4c(c(=O)oc3c2)CCCCC4)cc1`, for which the growth is 23.9%.
With `CN(C)C(=S)N(C)C`, the growth is 114%.
Consider `CCN1CCN(c2ccc(NC(=O)Nc3ccc4c(ccn4-c4ccnc(C(=O)NC)c4)c3)cc2C(F)(F)F)CC1`, for which the growth is 65.9%.
With `COc1ccc(C(=O)NCCNc2nccc(-c3c(-c4ccc(F)cc4)nc4sccn34)n2)cc1` the figure was 67.5%; with `Cc1nc2ccccc2c(/C=C/c2ccc(Br)cc2)c1C(=O)/C=C/c1ccccc1`, -15.5% (active); with `COc1ccc(-c2nnc(SCC(=O)c3ccc(Cl)cc3)o2)cc1`, 109%.
`O=S(=O)(Nc1cc(Sc2cccc3cccnc23)c(O)c2ccccc12)c1ccc(F)cc1`: the growth was -46.6% (active).
